According to PubChem BioAssay (NCI):
The panel holds about 79,000 compounds, 15% with a hit somewhere; the sample as a whole holds those more often. No stated cut-off is given here; in the data, active means growth inhibition above about 70%; inactive means the rest.

Legend:
[1] = NCI Yeast Anticancer Drug Screen. Data for the rad50 strain (AID 155);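 further: 0% = growth of vehicle-only cultures of the same strain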; settings: S. cerevisiae rad50 strain growth inhibition; at 50.0 µM; stronger effect = higher value
Outline: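 Growth of the mutant yeast was measured after compound exposure and referenced to vehicle-treated cultures.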

[2] = NCI Yeast Anticancer Drug Screen. Data for the mec2-1 strain (AID 157); settings: S. cerevisiae mec2-1 strain, at 50.0 µM, stronger effect = higher value
Outline: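 Yeast mec2-1 mutant treated with compound. Readout: growth inhibition vs vehicle controls.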

[3] = NCI Yeast Anticancer Drug Screen. Data for the sgs1 mgt1 strain (AID 161);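 further: 0% = growth of cultures given vehicle only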; settings: S. cerevisiae sgs1 mgt1 strain, at 50.0 µM, stronger effect = higher value
Outline: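 Test agents were incubated with a DNA-repair-mutant yeast strain. Growth was then read and compared against vehicle-treated controls.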

[4] = NCI Yeast Anticancer Drug Screen. Data for the cln2 rad14 strain (AID 165);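 further: 0% = growth equal to vehicle treated cultures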; settings: S. cerevisiae cln2 rad14 strain, at 50.0 µM, stronger effect = higher value
Outline: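 cln2 rad14 yeast strain; compound exposure; growth inhibition read vs vehicle controls.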

[5] = NCI Yeast Anticancer Drug Screen. Data for the bub3 strain (AID 167); settings: S. cerevisiae bub3 mutant strain, at 50.0 µM, stronger effect = higher value
Outline: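 Whole-cell yeast assay. The mutant strain was incubated with compounds, and growth inhibition was determined by comparison with vehicle-treated cells.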

[6] = NCI Yeast Anticancer Drug Screen. Data for the mlh1 rad18 strain (AID 175); settings: S. cerevisiae mlh1 rad18 strain growth inhibition; at 50.0 µM; stronger effect = higher value
Outline: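 Yeast w/ defined DNA-repair lesions; compound exposure; growth vs vehicle controls → % inhibition.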

Measured: growth inhibition

C=C1C(=O)O[C@@H]2C[C@@]3(C)CC(=O)C=C(C)[C@@H]3C[C@H]12
inactive: [1] 12.6% | [2] -7.15% | [3] -7.2% | [4] 24.7% | [5] 15.8% | [6] -16.4%

C=C1C(=O)O[C@H]2C[C@@]3(C)[C@H](O)CCC(=C)[C@@H]3[C@@H](OC(C)=O)[C@H]12
inactive: [1] 2.95% | [2] 25.4% | [3] 0.05% | [4] -6.7% | [5] -26.8% | [6] -29.4%

CCCCCC(O)(CCCCC)CCCCCCCCC1=C(O)c2ccccc2C(=O)C1=O
inactive: [1] -17.7% | [2] -18.6% | [3] -0.15% | [4] 5.75% | [5] 1% | [6] -79.2%

COC(=O)C(Cc1nc2ccccc2[nH]c1=O)C(=O)C(=O)Nc1cc(C(F)(F)F)ccc1Cl (configuration not stated)
inactive: [1] 5.3% | [2] -18.5% | [3] 19.4% | [4] 4.65% | [5] 2.4% | [6] 11.4%

CC12CCC(CC1)C(C)(C)O2
inactive: [1] -1.95% | [2] 3.3% | [3] -2.5% | [4] 9.6% | [5] -1.25% | [6] 4.7%

C=C(CCC(C(=O)O)C1CCC2(C)C3=C(CCC12C)C1(C)CCC(O)C(C)(C)C1CC3)C(C)C (configuration not stated)
inactive: [1] -4% | [2] -29.5% | [3] -0.75% | [4] 2.15% | [5] -23.6% | [6] -8.25%

CC(=O)C1=C(C)N2C(=NC3=C(CCc4ccccc43)C2c2cccc(Br)c2)S1 (configuration not stated)
inactive: [1] 12.4% | [2] -27.4% | [3] -19.4% | [4] 3.2% | [5] -7.5% | [6] -20.5%

O[C@H]1[C@H](O)[C@@H](Cn2nnc(-c3ccccc3)c2-c2ccccc2)OCO[C@@H]1Cn1nnc(-c2ccccc2)c1-c1ccccc1
inactive: [1] 53.3% | [2] 31% | [3] 13.4% | [4] 50.9% | [5] 28.8% | [6] 29.1%

N#CC1(C#N)N[C@@H](c2ccsc2)[C@H]2C(=O)N(c3ccccc3)C(=O)[C@H]21
inactive: [1] 5.6% | [2] -8.2% | [3] 3.75% | [4] 8.5% | [5] -6.95% | [6] -4.05%

CC1(C)Oc2ccc3c(=O)cc(-c4ccc(F)cc4)oc3c2C1C(=O)O (configuration not stated)
inactive: [1] -2.3% | [2] -16.6% | [3] -12.2% | [4] -9.1% | [5] 8.1% | [6] -28.8%

COc1ccc2c(c1)N(C(C)=O)CN1C(=O)CCC21 (configuration not stated)
inactive: [1] -10.4% | [2] 1.25% | [3] -1.25% | [4] 21.8% | [5] 6.85% | [6] -66%

O=C1NC(N/N=C\c2ccccc2)=N/C1=C/c1ccccc1
inactive: [1] -2.9% | [2] 5.2% | [3] -0.1% | [4] 2.25% | [5] -0.3% | [6] -26.5%

COC(=O)/C(=N\NC(=S)NN)C(C(=O)OC)C(=O)C(=O)Nc1cccc(C(F)(F)F)c1 (configuration not stated)
inactive: [1] 0.3% | [2] 1.4% | [3] 8.9% | [4] 5.6% | [5] -9.25% | [6] 24.1%

Cc1ccc(NC(=O)/C(=N\NC(N)=O)c2c(O)c3ccccc3[nH]c2=O)cc1
inactive: [1] 1.45% | [2] 4.6% | [3] -10.5% | [4] 7.85% | [5] -3.05% | [6] -33%

CC1CC(=O)N(N(C)C)C2(C#N)C(=O)N=C(N)C12C#N (configuration not stated)
inactive: [1] 15.4% | [2] 22.6% | [3] -16.1% | [4] 2.75% | [5] -4% | [6] -4.75%

C/C(=C\COc1cc(O)c2c(c1)C(=O)c1cc(C)cc(O)c1C2=O)CCC1OC1(C)C (configuration not stated)
inactive: [1] 16.7% | [2] -22.9% | [3] 4.55% | [4] -0.65% | [5] -12.4% | [6] -53.7%

COc1ccc(-c2coc3c4c(ccc3c2=O)OCO4)cc1OC
inactive: [1] 3.6% | [2] -13.4% | [3] 0.45% | [4] 7.2% | [5] -8.45% | [6] -30.8%
